CRFBP-R2 agonist – agonists of CRF-BP/CRF-R2 complex, primary screen, cell-based, HEK293, calcium dye fluorescence, uHTS | calcium dye fluorescence (FLIPR); percent of saturating CRF peptide response | activation, % at 13.2 µM | 350,000 compounds, 0.46% hits | AID 588473, 2011;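 active = activation of at least 50%, plus an integration ratio under a set limit after plate pattern correction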;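 note: plate controls were neutral control wells without compound for no effect and CRF at EC100 for full effect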
C-LANA FP – inhibitors of KSHV C-LANA binding to DNA, primary screen, biochemical, fluorescence polarization, FAM-LBS DNA, MBP-C-LANA, single point; Kaposi's sarcoma herpesvirus LANA C-terminal domain (residues 932-1162) DNA binding; inhibition, % at 9 µM; 340,000 compounds, 0.078% hits;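 active = highest replicate inhibition at or above 60% at 9 µM, even if other replicates fall short; inactive = all replicates below 60% inhibition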;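 note: 0% = neutral control wells and 100% = 4 µM acridine orange control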
cardiac RTF act – cardiac RTF calcium sensitivity activators, primary screen, biochemical, IANBD-TnC fluorescence, EC20 calcium. Troponin I, cardiac muscle (Homo sapiens) + Troponin T, cardiac muscle (Homo sapiens) + …. IANBD-labeled TnC RTF fluorescence at EC20 calcium; 0% EC20 calcium, 100% full calcium. activation, % at 7.2 µM. 340,000 compounds, 0.24% hits. AID 493008, 2010;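 active = activation above the mean over all tested compounds plus 3 SD, cut at about 30% in these data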;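 note: rise in fluorescence read as greater calcium sensitivity of cardiac thin filaments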
CRFBP-R2 block – antagonists of CRF-BP/CRF-R2 complex, primary screen, cell-based, HEK293, calcium dye fluorescence, uHTS; CRF-induced calcium fluorescence; inhibition, % at 11.8 µM; 350,000 compounds, 0.59% hits; AID 588475, 2011;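 active = inhibition of the ligand-induced calcium signal above about 50% at the single tested concentration, limit read from the data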
Cardiac RTF inh – cardiac RTF calcium sensitivity inhibitors, primary screen, biochemical, IANBD-TnC fluorescence, EC70 calcium; Troponin I, cardiac muscle (Homo sapiens) + Troponin T, cardiac muscle (Homo sapiens) + …; IANBD-labeled cardiac RTF, Ca2+ fluorescence; inhibition, % at 7.15 µM; 340,000 compounds, 0.12% hits; AID 493244, 2011;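 active = inhibition above the mean inhibition of all tested compounds plus 3 SD, cut at about 17% in these data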;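 note: assay run at fixed EC70 calcium of 1.6 mM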
Keap1 Nrf2 FP – Keap1-Nrf2 protein-protein interaction inhibitors, primary screen, biochemical, fluorescence polarization, single point; inhibition, % at 9.4 µM; Keap1 Kelch-Nrf2 peptide fluorescence polarization, 1536-well; AID 504523, 2011; Kelch-like ECH-associated protein 1 (Homo sapiens), Q14145; 340,000 compounds, 0.15% hits; in the data active = inhibition above about 12%;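 note: human Keap1 Kelch domain with fluorescein labeled Nrf2 9mer peptide probe; 0% = neutral control wells and 100% = peptide positive control; higher means more block of Keap1 binding to Nrf2 peptide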
* = called active by the depositor. Only some compounds are listed: those with a hit (about 1.3% of all), similar ones and a draw of the others.

For CC(C)N(C(=O)C[n+]1ccsc1N)c1ccccc1 the results were CRFBP-R2 agonist -2, C-LANA FP -1, cardiac RTF act -2, CRFBP-R2 block 59*, Cardiac RTF inh -4 and Keap1 Nrf2 FP -5.
For CCOC(=O)C(Cc1ccccc1)NC(=O)CCc1nnc2ccc(N3CCCCC3)nn12 (centres undefined) the results were CRFBP-R2 agonist -5, C-LANA FP 2, cardiac RTF act 3, CRFBP-R2 block 0, Cardiac RTF inh -10 and Keap1 Nrf2 FP -6.
`COC(=O)c1ccc(NC(=O)C2C3CCC(C3)C2C(=O)O)cc1` (centres undefined) gave CRFBP-R2 agonist 0, C-LANA FP 0, cardiac RTF act -3, CRFBP-R2 block 19, Cardiac RTF inh 0 and Keap1 Nrf2 FP -1.
For O=C1NC(c2ccc(Br)cc2)Nc2ccccc21 (centres undefined) the results were CRFBP-R2 agonist 0, C-LANA FP 107*, cardiac RTF act 1, CRFBP-R2 block -19, Cardiac RTF inh 0 and Keap1 Nrf2 FP -6.
Screening COc1cc(NC(=O)CCn2c(=S)oc3ccccc32)cc(OC)c1OC returned CRFBP-R2 agonist -2, C-LANA FP -2, cardiac RTF act -7, CRFBP-R2 block 9, Cardiac RTF inh 0 and Keap1 Nrf2 FP -3.
For CCCN1C(=O)/C(=C/c2c(NCCCOCC)nc3c(C)cccn3c2=O)SC1=S the results were CRFBP-R2 agonist 113*, C-LANA FP 0, cardiac RTF act 4, CRFBP-R2 block -173, Cardiac RTF inh -7 and Keap1 Nrf2 FP -8.
`COC(=O)c1cc(OC)c(OC)cc1NC(=O)c1ccco1` gave CRFBP-R2 agonist 1, C-LANA FP -1, cardiac RTF act 4, CRFBP-R2 block 76*, Cardiac RTF inh -6 and Keap1 Nrf2 FP 2.
`O=C1c2cccc3c([N+](=O)[O-])ccc(c23)C(=O)N1c1ccccn1` gave CRFBP-R2 agonist 7, C-LANA FP 1, cardiac RTF act -2, CRFBP-R2 block 60*, Cardiac RTF inh 4 and Keap1 Nrf2 FP -2.
For CC(=O)c1c(C)c2c(n1CCN(C)C)CCCC2 the results were CRFBP-R2 agonist 62*, C-LANA FP -3, cardiac RTF act -3, CRFBP-R2 block 21, Cardiac RTF inh 7 and Keap1 Nrf2 FP 1.
`CC(=O)Nc1ccc(C(=O)NC(C)c2ccc(-n3ccnc3)cc2)cc1` (centres undefined) gave CRFBP-R2 agonist 4, C-LANA FP 1, cardiac RTF act 1, CRFBP-R2 block 9, Cardiac RTF inh -3 and Keap1 Nrf2 FP -1.
`NC(=S)n1[nH]c(-c2ccc([N+](=O)[O-])cc2)c(N=Nc2ccccc2[N+](=O)[O-])c1=O` gave CRFBP-R2 agonist 7, C-LANA FP 0, cardiac RTF act 0, CRFBP-R2 block -75, Cardiac RTF inh -6 and Keap1 Nrf2 FP -4.
For CC(C)CC(C(=O)Nn1cnnc1)N1C(=O)c2ccccc2C1=O (centres undefined) the results were CRFBP-R2 agonist 0, C-LANA FP 1, cardiac RTF act -3, CRFBP-R2 block 59*, Cardiac RTF inh 11 and Keap1 Nrf2 FP 2.
Screening CCn1cc(S(=O)(=O)c2ccc(OC)cc2)c(=O)c2cc(OC)ccc21 returned CRFBP-R2 agonist 0, C-LANA FP 0, cardiac RTF act 3, CRFBP-R2 block -14, Cardiac RTF inh -10 and Keap1 Nrf2 FP -2.
Clc1ccc(CSc2nncn2-c2ccccn2)cc1 was read as CRFBP-R2 agonist 0, C-LANA FP -1, cardiac RTF act -2, CRFBP-R2 block -20, Cardiac RTF inh -7 and Keap1 Nrf2 FP 0.
